“And” between values parts separate entries of the source, which are not always exact repeats. Equal values may be shown once. The whole screen tested about 5,500 compounds, of which about 2,000 (36%) were called active. Roughly 18% stayed inconclusive and do not appear here. Cut-off read from the data, not from the text of the source: active = normalized growth mostly below about 0.91 (no sharp cut-off); inconclusive = no clear call, values can overlap the other calls; inactive = mostly above about 0.92. This is one part of the list.
Test: chemical genetic growth profiling, strain panel (AID 1159580);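 note: tested at 20 µM; growth read once vehicle control cultures reached saturation at 30 °C; 1 = growth at the plate median or of vehicle wells; lower values mean less growth of the strain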
Details: growth OD

Measured: normalized growth

O=C(O)CC[N+](=O)[O-]
inactive: S. cerevisiae deletion strains, locus YJR075W, strain HOC1, active compounds read low 0.987 | S. cerevisiae deletion strains, locus YKL009W, strain mrt4, active compounds read low 0.971 | S. cerevisiae deletion strains, locus YKL068W, active compounds read low 0.978 | S. cerevisiae deletion strains, locus YKL085W, strain MDH1 (second series), active compounds read low 1.01 | S. cerevisiae deletion strains, locus YKL085W, strain MDH1, active compounds read low 1.01 | S. cerevisiae deletion strains, locus YKL160W, strain elf1, active compounds read low 1 | S. cerevisiae deletion strains, locus YKL190W, strain CNB1, active compounds read low 0.986 | S. cerevisiae deletion strains, locus YKR001C, strain vps1, active compounds read low 0.982 | S. cerevisiae deletion strains, locus YKR026C, strain gcn3, active compounds read low 1 | S. cerevisiae deletion strains, locus YKR091W, strain srl3, active compounds read low 0.993 | S. cerevisiae deletion strains, locus YLL001W, strain dnm1, active compounds read low 0.981 | S. cerevisiae deletion strains, locus YLL026W, active compounds read low 1.01 | S. cerevisiae deletion strains, locus YLL041C, strain sdh2, active compounds read low 1 | S. cerevisiae deletion strains, locus YLR027C, strain aat2, active compounds read low 1.01 | S. cerevisiae deletion strains, locus YLR039C, strain RIC1, active compounds read low 0.903 | S. cerevisiae deletion strains, locus YLR058C, strain SHM2, active compounds read low 0.991 | S. cerevisiae deletion strains, locus YLR102C, strain apc9, active compounds read low 0.979 | S. cerevisiae deletion strains, locus YLR113W, strain HOG1, active compounds read low 1.02 | S. cerevisiae deletion strains, locus YLR221C, strain rsa3, active compounds read low 1.03 | S. cerevisiae deletion strains, locus YLR258W, strain gsy2, active compounds read low 1.03 | S. cerevisiae deletion strains, locus YLR262C, strain YPT6 (second series), active compounds read low 0.989 | S. cerevisiae deletion strains, locus YLR262C, strain YPT6, active compounds read low 0.908 | S. cerevisiae deletion strains, locus YLR268W, strain sec22, active compounds read low 0.988 | S. cerevisiae deletion strains, locus YLR320W, strain mms22, active compounds read low 1.03 | S. cerevisiae deletion strains, locus YLR330W, strain CHS5, active compounds read low 0.982 | S. cerevisiae deletion strains, locus YLR342W, strain FKS1 (second series), active compounds read low 0.998 | S. cerevisiae deletion strains, locus YLR342W, strain FKS1, active compounds read low 1.01 | S. cerevisiae deletion strains, locus YLR357W, strain rsc2, active compounds read low 0.993 | S. cerevisiae deletion strains, locus YLR370C, strain arc18, active compounds read low 1 | S. cerevisiae deletion strains, locus YLR371W, strain rom2, active compounds read low 0.969 | S. cerevisiae deletion strains, locus YLR384C, strain iki3, active compounds read low 0.988 | S. cerevisiae deletion strains, locus YLR418C, strain cdc73, active compounds read low 1 | S. cerevisiae deletion strains, locus YML016C, strain PPZ1, active compounds read low 0.993 | S. cerevisiae deletion strains, locus YML032C, strain rad52, active compounds read low 0.973 | S. cerevisiae deletion strains, locus YML120C, strain ndi1, active compounds read low 0.999 | S. cerevisiae deletion strains, locus YML124C, strain tub3, active compounds read low 0.98 | S. cerevisiae deletion strains, locus YMR058W, strain fet3, active compounds read low 1.03 | S. cerevisiae deletion strains, locus YMR078C, strain ctf18, active compounds read low 0.976 | S. cerevisiae deletion strains, locus YMR125W, strain sto1, active compounds read low 0.988 | S. cerevisiae deletion strains, locus YMR129W, active compounds read low 0.996 | S. cerevisiae deletion strains, locus YMR205C, strain PFK2, active compounds read low 0.983 | S. cerevisiae deletion strains, locus YMR223W, strain ubp8, active compounds read low 0.977 | S. cerevisiae deletion strains, locus YMR231W, strain pep5, active compounds read low 0.986 | S. cerevisiae deletion strains, locus YMR263W, strain SAP30, active compounds read low 0.985 and 1 | S. cerevisiae deletion strains, locus YMR307W, strain GAS1, active compounds read low 0.924 | S. cerevisiae deletion strains, locus YNL067W, strain RPL9B, active compounds read low 0.991 | S. cerevisiae deletion strains, locus YNL071W, strain lat1, active compounds read low 1.01 | S. cerevisiae deletion strains, locus YNL128W, strain TEP1, active compounds read low 0.981 | S. cerevisiae deletion strains, locus YNL153C, strain GIM3, active compounds read low 0.994 | S. cerevisiae deletion strains, locus YNL175C, strain NOP13, active compounds read low 0.992 | S. cerevisiae deletion strains, locus YNL183C, strain NPR1, active compounds read low 0.953 | S. cerevisiae deletion strains, locus YNL197C, strain WHI3, active compounds read low 1.01 | S. cerevisiae deletion strains, locus YNL209W, strain ssb2, active compounds read low 1.01 | S. cerevisiae deletion strains, locus YNL224C, strain SQS1, active compounds read low 0.992 | S. cerevisiae deletion strains, locus YNL233W, strain BNI4, active compounds read low 1 | S. cerevisiae deletion strains, locus YNL248C, strain rpa49, active compounds read low 0.996 | S. cerevisiae deletion strains, locus YNL250W, strain rad50, active compounds read low 0.978 | S. cerevisiae deletion strains, locus YNL271C, strain bni1, active compounds read low 0.974 | S. cerevisiae deletion strains, locus YNL298W, strain CLA4, active compounds read low 0.98 | S. cerevisiae deletion strains, locus YNL307C, strain MCK1, active compounds read low 0.982 | S. cerevisiae deletion strains, locus YNL322C, strain KRE1 (second series), active compounds read low 0.989 | S. cerevisiae deletion strains, locus YNL322C, strain KRE1, active compounds read low 0.987 and 1.01 | S. cerevisiae deletion strains, locus YNR049C, strain mso1, active compounds read low 1 | S. cerevisiae deletion strains, locus YNR052C, strain pop2, active compounds read low 0.979 | S. cerevisiae deletion strains, locus YOL006C, strain TOP1, active compounds read low 1.01 | S. cerevisiae deletion strains, locus YOL012C, strain htz1 0.756 | S. cerevisiae deletion strains, locus YOL147C, strain pex11, active compounds read low 0.985 | S. cerevisiae deletion strains, locus YOR001W, strain rrp6, active compounds read low 1.03 | S. cerevisiae deletion strains, locus YOR061W, strain CKA2, active compounds read low 0.992 | S. cerevisiae deletion strains, locus YOR069W, strain VPS5, active compounds read low 0.99 | S. cerevisiae deletion strains, locus YOR070C, strain gyp1, active compounds read low 0.999 | S. cerevisiae deletion strains, locus YOR080W, strain dia2, active compounds read low 1 | S. cerevisiae deletion strains, locus YOR083W, strain WHI5 (second series), active compounds read low 0.995 | S. cerevisiae deletion strains, locus YOR083W, strain WHI5, active compounds read low 0.999 | S. cerevisiae deletion strains, locus YOR106W, strain vam3, active compounds read low 0.99 | S. cerevisiae deletion strains, locus YOR136W, strain idh2, active compounds read low 0.986 | S. cerevisiae deletion strains, locus YOR144C, strain elg1, active compounds read low 0.97 | S. cerevisiae deletion strains, locus YOR184W, strain ser1, active compounds read low 0.968 | S. cerevisiae deletion strains, locus YOR231W, strain MKK1, active compounds read low 0.971 | S. cerevisiae deletion strains, locus YOR265W, strain rbl2, active compounds read low 0.997 | S. cerevisiae deletion strains, locus YOR270C, strain vph1, active compounds read low 1.04 | S. cerevisiae deletion strains, locus YOR290C, strain snf2, active compounds read low 0.982 | S. cerevisiae deletion strains, locus YOR316C, strain cot1, active compounds read low 0.989 | S. cerevisiae deletion strains, locus YPL051W, strain arl3, active compounds read low 1.03 | S. cerevisiae deletion strains, locus YPL055C, strain LGE1, active compounds read low 0.972 and 1.02 | S. cerevisiae deletion strains, locus YPL078C, strain atp4, active compounds read low 0.981 | S. cerevisiae deletion strains, locus YPL106C, strain sse1, active compounds read low 1.04 | S. cerevisiae deletion strains, locus YPL240C, strain hsp82, active compounds read low 1.01 | S. cerevisiae deletion strains, locus YPL241C, strain CIN2, active compounds read low 0.941 | S. cerevisiae deletion strains, locus YPL256C, strain CLN2, active compounds read low 0.991 | S. cerevisiae deletion strains, locus YPR119W, strain clb2, active compounds read low 0.993 | S. cerevisiae deletion strains, locus YPR141C, strain kar3, active compounds read low 0.979 | S. cerevisiae deletion strains, locus YPR163C, strain tif3, active compounds read low 0.986 | S. cerevisiae deletion strains, locus YPR167C, strain met16, active compounds read low 0.996 | S. cerevisiae deletion strains, strain wtn01, active compounds read low 1.01 | S. cerevisiae strains, strain wild type, active compounds read low 0.999

From PubChem BioAssay AID1159580 (chemical genetic matrix, 2015)
